KLF5 inhibitor – KLF5 expression inhibitors, primary screen, DLD-1 cells, luminescence. DLD-1 KLF5 promoter-luciferase reporter. inhibition, % at 5 µM. actives 0.23% (n = 290,000). AID 1700, 2009;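 active = inhibition above a per-plate limit of that plate's mean compound inhibition plus 3 SD, cut at about 60% in these data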;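 note: 0% = DMSO wells and 100% = LY294002 at 200 µM; higher means less KLF5 promoter-driven luciferase light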
APP 5UTR inh – inhibitors of APP translation via 5'UTR reporter, primary screen, APP 5'UTR luciferase, SH-SY5Y cells. SH-SY5Y APP 5'UTR-luciferase reporter, luminescence. inhibition, % at 2 µM. actives 0.82% (n = 190,000). AID 1285, 2008;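 active = inhibition above a set limit, derived from the sample mean plus 3 SD, cut at about 45% in these data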
aSyn UTR inh – MLPCN primary screen, SNCA 5' untranslated region; alpha-synuclein 5'UTR reporter, inhibitor activity; inhibition, % (tested at 7.5 µM); actives 0.82% (n = 300,000); AID 1813, 2009; in the data active = inhibition above about 60%;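 note: H4 neuroglioblastoma cells stably carrying SNCA 5'UTR luciferase fusion; 0% = DMSO wells and 100% = positive control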
BaF3 tox – parental Ba/F3 cell viability inhibition, counter-screen for JAK2V617F inhibitor project, murine pro-B, CellTiter-Glo luminescence | actives 1.1% (n = 220,000) | inhibition, % at 5.6 µM | CellTiter-Glo ATP luminescence;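 active = inhibition above a per-campaign cutoff, the mean inhibition of all tested compounds plus 3 SD, cut at about 27% in these data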;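 note: 0% = DMSO wells and 100% = JAK Inhibitor I control wells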
IEC-6 cytotox – cytotoxicity in IEC-6 intestinal epithelial cells, primary screen, cytotoxicity control for KLF5 inhibitor project, cell-based, luminescence. actives 0.78% (n = 290,000). inhibition, % at 5 µM. AID 1825, 2009. IEC-6 cytotoxicity, luminescence viability; in the data active = inhibition above about 22%;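 note: 0% = plate median of test compound wells and 100% = cytotoxic reference compound wells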
Ba/F3 V617F tox – reduced viability of JAK2V617F-dependent Ba/F3 cells, primary screen, JAK2V617F inhibitor project, cell-based, Ba/F3 EpoR-JAK2V617F, luminescence. ATP luminescence. inhibition, % at 5.6 µM. actives 1.1% (n = 220,000);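 active = inhibition above the campaign mean plus 3 SD over all tested compounds, cut at about 24% in these data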;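 note: cytokine-independent growth of Ba/F3 cells driven by EpoR plus mutant JAK2; 0% = DMSO-treated cells and 100% = JAK inhibitor I control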
* = called active by the depositor; i = inactive; . = no result given. Most compounds without a hit are left out; they make up all but 2.2% or so of the library.

SMILES	KLF5 inhibitor	APP 5UTR inh	aSyn UTR inh	BaF3 tox	IEC-6 cytotox	Ba/F3 V617F tox
COc1ccc(-c2cc(C(=O)NCC(c3ccco3)N(C)C)c3ccccc3n2)cc1OC (centres undefined)	.	.	-8	.	.	.
Clc1ccc(OCCOCCN2CCc3ccccc3C2)c(Cl)c1	-34	-7	-31	3	7	-2
COc1cc(C2C(C#N)=C(N)Oc3cc(N(C)C)ccc32)cc2c1OCO2 (centres undefined)	-33	97*	59	12	1	4
O=C1/C(=C/c2cccnc2)CC/C1=C\c1cccnc1	-6	-14	-65	1	0	-2
Cc1nc2cc(NC(=O)c3ccc(Cl)cc3)ccc2n1C	-82	.	-35	.	-2	.
CCOC(=O)c1[nH]c(C)c(CN(C(C)=O)c2ccc(OCC)cc2)c1C	38	-3	-23	12	32*	8
O=C(NCc1ccco1)c1sc(=S)n2c1[nH]c(=O)c1ccccc12	-19	-18	-21	91*	1	1
CCOc1ccc(-n2c(-c3ccccc3)c[n+]3c2CCCCC3)cc1	-7	-12	-10	70*	22	89*
COc1cccc(-c2cccc(NC(=O)C3CCN(C4CCOCC4)CC3)c2)c1	-15	.	19	.	8	.
COc1ccc(Nc2ncnc3ccccc23)c(OC)c1	-36	-4	-8	5	4	-1
NC(=O)CSc1nc2ccccc2c(=O)n1CCc1ccccc1	-17	.	-17	.	5	.
O=C(c1ccc2nccnc2c1)N1CCCC(N2CCN(c3ccc(F)cc3)CC2)C1 (centres undefined)	-27	.	-17	.	2	.
CC(Oc1cccc(Cl)c1)C(=O)Nc1ccc(N2CCOCC2)cc1N1CCOCC1 (centres undefined)	.	.	2	.	.	.
Cc1cc(N2CCN(Cc3cn(C)nc3-c3cccc(Cl)c3)CC2)cc(C)n1	-21	60*	72*	2	11	2
Oc1ccc(Nc2nc(N3CCCC3)c3ccccc3n2)cc1	-19	8	i	61*	13	48*
Cc1cccc2sc(NNC(=O)c3ccc(S(=O)(=O)N4CCCC(C)C4)cc3)nc12 (centres undefined)	19	35	78*	8	0	-2
COC(=O)c1[nH]c2cccc(OC)c2c1NC(=O)C(C)N1CCC(C)CC1 (centres undefined)	-6	66*	13	3	3	-1
Cn1c(C(C)(O)C(O)c2ccccc2)nc2ccccc21 (centres undefined)	-10	3	3	3	5	-2
CCN(c1ccccc1)S(=O)(=O)c1ccc(C(=O)NCCCn2ccnc2)cc1	-12	12	-33	1	5	-3
CCC(CC)C1C(C#N)=C(N)Oc2n[nH]c(C)c21 (centres undefined)	-4	19	12	92*	-2	-1
C=CCNc1nc2c(c(=O)n(C)c(=O)n2C)n1CCCCCC	-37	16	-28	55*	6	40*
N#C/C(=C\c1cn(Cc2cccc(F)c2)c2ccccc12)C(=O)NCc1ccco1	-1	-7	65*	2	3	-3
Cc1cc(C)n(CCC(=O)N/N=C/c2ccc(O)cc2)n1	-25	16	21	5	-2	-2
O=C(NCCCCc1ccccc1)c1ccccc1	-20	21	11	2	-1	-1
Clc1ccccc1-c1nnc(-c2ccc3c(c2)OCO3)o1	-108	-125	-82	1	-4	-2
SMILES	KLF5 inhibitor	APP 5UTR inh	aSyn UTR inh	BaF3 tox	IEC-6 cytotox	Ba/F3 V617F tox
CCCCCNc1nc2sc3c(c2c(=O)n1-c1cccc(Cl)c1)CCN(C)C3	-10	.	.	68*	5	76*
O=C(NCCN1CCOCC1)NC1(C(F)(F)F)Oc2ccc(Cl)cc2O1 (centres undefined)	-14	50*	-61	29*	-7	44*
COc1ccc2cc(CCNC(=O)c3ccc(S(=O)(=O)N4CCCC4)cc3)c(=O)[nH]c2c1	-14	.	1	.	2	.
COc1cc(CSc2nnnn2-c2ccc(C)cc2)cc(OC)c1OC	-18	-7	15	53*	3	35*
CCOC(=O)c1c(-c2ccccc2)oc2ccc(OCC(O)CNCCN(C)C)cc12 (centres undefined)	-22	.	9	.	11	.
CCC(=O)NC(c1cccs1)c1cc([N+](=O)[O-])c2cccnc2c1O (centres undefined)	0	.	4	7	3	-3
O=c1c2ccccc2sc2ccc(C#CC3(O)CCCCC3)cc12	.	.	104*	.	.	.

Bioassay records: PubChem, several laboratories
